A selection: hits, their analogues and other compounds. The true share with any hit is near 19%.
DT40 TDP1 CPT – DT40-hTDP1 cell growth loss with CPT; chicken DT40 Tdp1-/-;hTDP1 cells + 20 nM CPT, ATP luminescence, 48 h; Potency, µM (top dose mostly 46.2 µM), without a hit: top-dose activity change, negative = growth inhibition, usual class: inhibitors; 12% of 420,000 active; further: nearly all actives have a fitted effect of over 55% in size
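Cell growth measured by CellTiter-Glo luminescence after a minimum 48 h, 37 C compound exposure with 20 nM CPT in Tdp1-knockout DT40 cells stably expressing hTDP1, seeded 400/well; qHTS titration format.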
RORg inh – blocks mouse ROR gamma transcriptional activity; AID 2551; P51450; 5.4% of 310,000 active; Drosophila S2 Gal4-RORgamma UAS-luciferase reporter, 20 h; Potency, µM (titrated, usually from 53.6 µM), without a hit: at the highest dose activity change, negative = inhibition, actives largely listed as inhibitors; further: nearly all actives have a fitted effect of over 60% in size
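Stably transfected Drosophila Schneider cells are the test system, with ROR gamma fused to Gal4 and luciferase under UAS control; luminescence is read after 20 hr of 700 uM copper sulfate induction at ambient temperature.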
TDP1 inh – inhibitors of human tyrosyl-DNA phosphodiesterase TDP1; 0.28% of 350,000 active; recombinant TDP1, AlphaScreen DNA substrate cleavage; Potency, µM (highest dose often 130 µM), without a hit: top-dose activity change, negative = inhibition, usual class: inhibitors; AID 485290; Q9NUW8; further: nearly all actives have a fitted effect of over 40% in size
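Signal: AlphaScreen proximity between streptavidin donor and anti-FITC acceptor beads on intact substrate. Reaction: Tdp1 1 nM, substrate 15 nM final, 5 min RT after 15 min compound preincubation.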
VP16 counter – Gal4-VP16 reporter inhibition counter-screen. AID 2546. Drosophila S2 Gal4-VP16 UAS-luciferase, luminescence, 20 h. 3.5% of 310,000 active. Potency, µM (top dose mostly 53.6 µM), inactives show at the top dose activity, negative = inhibition, usual class: inhibitors;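 further: Gal4-VP16 expression switched on by copper sulfate through the metallothionein promoter; nearly all actives have a fitted effect of over 50% in size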
DT40 TDP1 no CPT – qHTS for Inhibitors of human tyrosyl-DNA phosphodiesterase 1 (TDP1): qHTS in cells in absence of CPT; DT40 Tdp1-/- hTDP1 cells, no CPT, ATP luminescence, 48 h; Potency, µM (highest dose often 46.2 µM), for the others: top-dose activity change, negative = growth inhibition, hits mostly inhibitors; 15% of 420,000 active; further: nearly all actives have a fitted effect of over 55% in size
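Compound effects on proliferation are scored in DT40 Tdp1-/-;hTDP1 cells in the absence of CPT. ATP levels (CellTiter-Glo luminescence) are recorded after a ≥48 hr, 37 °C incubation.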
The depositor's hits bear a star; u = inconclusive; x = no result given; ! = repeats disagree; [ ] = remark or other dose. The call rests on the fitted dose curve; in most records, active means well fitted curve in the direction sought with a large enough effect; inconclusive means small, poorly fitted or top-dose-only effect, or another doubt; inactive means no such curve, though single readings can be large; an effect the other way counts as inactive or inconclusive. On the % scale 0 is the no-effect control and ±100 the full control effect; potency means the concentration at half of the fitted maximal effect.

SMILES	DT40 TDP1 CPT	RORg inh	TDP1 inh	VP16 counter	DT40 TDP1 no CPT
O=C(C1CCN(c2ncnc3c2nc2n3CCCCC2)CC1)N1CCCCC1	-33%	-13%	2%	13%	u
Cn1c(N)c(C(=O)COC(=O)COc2ccc(Br)cc2)c(=O)n(C)c1=O	10%	x	1%[56.1 µM]	x	-1%
CCCCC(CC)COC(=O)c1ccc(N(C)C)cc1 (centres undefined)	-20%	-1%[10 µM]	-10%	-10%	u
CCOc1cc(/C=N/NC(=O)c2ccccn2)ccc1OC(=O)c1cccs1	-27%	-11%	5%[56.1 µM]	25%	-19%
COC(=O)c1ccccc1NC(=O)NC1CCCCC1	-9%	16%	4%	-3%	-19%
Cc1cccc(C(=O)NCCN2CCN(c3ccccc3)CC2)c1	-9%	6%	7%	-6%	-19%
COc1ccc(CNCCC(c2ccccc2)c2ccc3c(c2)OCO3)cc1 (centres undefined)	5.8µM*	u	10%	u	5.8µM*
O=C(NCCc1ccccc1)c1ccc2c(c1)OCCCO2	-23%	0.35µM*	7%	0.63µM*	13%
Cc1ccc(-c2ccc(C3C(C#N)=C(N)Oc4n[nH]c(C)c43)o2)cc1 (centres undefined)	u	30%	12%	11µM*	u
COCCCNC(=O)CC(NS(=O)(=O)c1ccc(F)cc1)c1ccc(OC)cc1 (centres undefined)	4%	-26%	-2%	5%	6%
O=C(NCc1cccs1)C1CC(c2ccc(Cl)cc2)=NO1 (centres undefined)	13µM*	23%	-6%	4%	12µM*
N/C(=N\OC(=O)CC(c1ccccc1)c1ccccc1)c1cccnc1	12µM*	-20%	-5%	u	u
Cc1[nH]nc2c1C(C1CC=CCC1)C(C#N)=C(N)O2 (centres undefined)	21µM*	6.3µM*	2%	11µM*	u
Cc1cccc(C)c1-n1nnnc1C1c2ccccc2C(=O)N1CCc1ccccc1F (centres undefined)	u	x	x	x	16µM*
COc1ccc(NC(=S)N(CCN(C)C)C(C)c2ccco2)cc1 (centres undefined)	-1%	-37%	0%	-9%	-27%
Cc1ccc(CNC(=O)CCC(=O)n2ncc3cc(C)ccc32)cc1	-7%	-27%	x	2%	8%
CC(=O)Oc1cc2c(c(C)c1OC(C)=O)CC=C1[C@]3(C)CC[C@]4(C)CC[C@@](C)(C(=O)O)CC4[C@]3(C)CC[C@]12C (some centres undefined)	3.7µM*	u	7%	11µM*	4.6µM*
CCS(=O)(=O)c1ncc(N(Cc2ccco2)Cc2ccccc2F)c(C(=O)Nc2cccc(Cl)c2)n1	u	x	3%	x	u
COc1ccc(NCC(=O)N/N=C(\C)c2cc3ccccc3o2)cc1	u	u	6%	-15%	u
CC(=O)c1ccc(NC(=O)Cn2nc(N3CCN(c4ccccc4)CC3)ccc2=O)cc1	10%	x	3%	x	3%
O=c1[nH]c(SCc2nc3ccccc3c(=O)n2-c2ccccc2C(F)(F)F)nc2ccccc12	16µM*	-3%	3%	8%	u
O=C(CCCC(=O)Nc1ccc(Br)cc1)N/N=C/c1ccccc1	-3%	u	5%	20%	-28%
CCN1CCN(Cc2c(O)ccc3c(C)c(-c4ccccc4)c(=O)oc23)CC1	u	x	3%	x	16µM*
COCCN1C(=O)C(CC(=O)Nc2ccc(C(C)=O)cc2)SC1=Nc1ccccc1 (centres undefined)	16µM*	-2%[10 µM]	3%	8%	u
O=C(CCc1c[nH]c2ccccc12)N1CCN(c2ccc(O)cc2)CC1	5.2µM*	5%	6%	-3%	7.3µM*
Cc1ccn2c(C(=O)N/N=C/c3ccc(CNC(=O)C(=O)Nc4ccc(C)c(C)c4)o3)c(C)nc2c1	x	u	6%	2%	x
